Reference: paper PMC7862700, “An all-to-all approach to the identification of sequence-specific readers for epigenetic DNA modifications on cytosine”

Assays:
Assay in all cases: DAPPL (digital affinity profiling via proximity ligation, sequencing); 10 mM Tris-HCl pH 7.5, 50 mM NaCl, 1 mM DTT, 4% glycerol, room temperature, 30 min; GST-TFs on glutathione beads, 16-mer random dsDNA library, 0.1% formaldehyde crosslink after washing; high values mean tight binding
FEV = target: T1, FEV (Homo sapiens, UniProt Q99581 1-238); conditions: protein: recombinant; tags: N-terminal GST; dsDNA, one strand shown
T1 sequence: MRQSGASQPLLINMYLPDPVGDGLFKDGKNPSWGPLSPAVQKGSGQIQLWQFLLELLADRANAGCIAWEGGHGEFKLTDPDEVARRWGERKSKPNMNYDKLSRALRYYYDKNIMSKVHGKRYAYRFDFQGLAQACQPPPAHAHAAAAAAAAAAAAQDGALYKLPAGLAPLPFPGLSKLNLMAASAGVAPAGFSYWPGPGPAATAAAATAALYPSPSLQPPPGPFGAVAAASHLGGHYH
Procedure, shortened: (§1)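 Pools of DNA-barcoded human transcription factors, expressed in yeast as GST fusions on glutathione beads and combined with a tag-only sample, were incubated with 200 nmole of a 16-mer random double-stranded DNA library. Incubation took 30 min at room temperature in Tris/NaCl/DTT/glycerol buffer and was followed by washing, 0.1% formaldehyde crosslinking, proximity ligation (BsaI/T4 ligase, 1 h, 37 °C), PCR amplification and sequencing on an Illumina NextSeq500. Binding signal is the ratio of a hexamer's read frequency for a factor to its frequency for the tag-only sample.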

ETV5 = ETV5 (Homo sapiens, UniProt P41161 1-510); conditions: protein: recombinant; tags: N-terminal GST; dsDNA, one strand shown
Chain of ETV5 (P41161 whole entry): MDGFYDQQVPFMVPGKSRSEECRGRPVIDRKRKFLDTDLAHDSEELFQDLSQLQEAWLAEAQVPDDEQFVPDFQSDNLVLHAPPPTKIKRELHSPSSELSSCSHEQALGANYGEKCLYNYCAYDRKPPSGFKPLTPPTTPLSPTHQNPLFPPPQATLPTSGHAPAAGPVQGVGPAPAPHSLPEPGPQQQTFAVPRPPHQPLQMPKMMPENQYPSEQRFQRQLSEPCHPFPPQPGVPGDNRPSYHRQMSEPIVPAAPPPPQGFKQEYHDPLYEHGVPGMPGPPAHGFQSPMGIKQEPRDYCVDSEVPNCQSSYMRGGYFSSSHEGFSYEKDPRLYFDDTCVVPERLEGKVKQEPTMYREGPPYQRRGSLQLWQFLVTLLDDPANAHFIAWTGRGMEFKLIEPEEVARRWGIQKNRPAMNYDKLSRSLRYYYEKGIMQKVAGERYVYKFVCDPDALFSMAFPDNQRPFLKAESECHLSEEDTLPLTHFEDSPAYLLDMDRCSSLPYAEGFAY
Procedure, shortened: as §1

HSF1 = HSF1 (Homo sapiens, UniProt Q00613 1-529); conditions: protein: recombinant; tags: N-terminal GST; chain copies: 3; dsDNA, one strand shown
Chain of HSF1 (Q00613 whole entry): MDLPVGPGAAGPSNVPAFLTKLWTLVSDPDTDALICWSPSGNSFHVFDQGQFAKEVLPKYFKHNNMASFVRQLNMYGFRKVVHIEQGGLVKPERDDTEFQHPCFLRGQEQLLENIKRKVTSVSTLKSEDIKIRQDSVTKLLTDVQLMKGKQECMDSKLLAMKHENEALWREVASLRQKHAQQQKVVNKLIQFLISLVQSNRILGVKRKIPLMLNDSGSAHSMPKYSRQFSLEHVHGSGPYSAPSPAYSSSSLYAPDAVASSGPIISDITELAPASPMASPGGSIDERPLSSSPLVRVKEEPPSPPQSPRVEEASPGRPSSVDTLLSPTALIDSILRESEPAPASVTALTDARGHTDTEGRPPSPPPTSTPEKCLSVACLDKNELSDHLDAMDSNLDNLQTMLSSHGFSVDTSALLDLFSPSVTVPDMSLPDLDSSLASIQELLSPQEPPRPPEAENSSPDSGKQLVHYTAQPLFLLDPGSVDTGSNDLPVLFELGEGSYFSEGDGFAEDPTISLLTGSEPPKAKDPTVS
Procedure, shortened: as §1

SPIC = target: T2, SPIC (Homo sapiens, UniProt Q8N5J4 1-248); conditions: protein: recombinant; tags: N-terminal GST; dsDNA, one strand shown
T2 sequence: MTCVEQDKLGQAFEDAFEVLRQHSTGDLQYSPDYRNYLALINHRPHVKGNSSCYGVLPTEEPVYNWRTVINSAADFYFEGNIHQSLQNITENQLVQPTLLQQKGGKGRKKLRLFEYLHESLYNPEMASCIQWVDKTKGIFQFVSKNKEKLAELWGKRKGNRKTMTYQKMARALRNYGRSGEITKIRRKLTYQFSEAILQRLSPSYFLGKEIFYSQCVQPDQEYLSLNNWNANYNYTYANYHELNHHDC
Procedure, shortened: as §1

ELF4 = ELF4 (Homo sapiens, UniProt Q99607 1-663); conditions: protein: recombinant; tags: N-terminal GST; dsDNA, one strand shown
Chain of ELF4 (Q99607 whole entry): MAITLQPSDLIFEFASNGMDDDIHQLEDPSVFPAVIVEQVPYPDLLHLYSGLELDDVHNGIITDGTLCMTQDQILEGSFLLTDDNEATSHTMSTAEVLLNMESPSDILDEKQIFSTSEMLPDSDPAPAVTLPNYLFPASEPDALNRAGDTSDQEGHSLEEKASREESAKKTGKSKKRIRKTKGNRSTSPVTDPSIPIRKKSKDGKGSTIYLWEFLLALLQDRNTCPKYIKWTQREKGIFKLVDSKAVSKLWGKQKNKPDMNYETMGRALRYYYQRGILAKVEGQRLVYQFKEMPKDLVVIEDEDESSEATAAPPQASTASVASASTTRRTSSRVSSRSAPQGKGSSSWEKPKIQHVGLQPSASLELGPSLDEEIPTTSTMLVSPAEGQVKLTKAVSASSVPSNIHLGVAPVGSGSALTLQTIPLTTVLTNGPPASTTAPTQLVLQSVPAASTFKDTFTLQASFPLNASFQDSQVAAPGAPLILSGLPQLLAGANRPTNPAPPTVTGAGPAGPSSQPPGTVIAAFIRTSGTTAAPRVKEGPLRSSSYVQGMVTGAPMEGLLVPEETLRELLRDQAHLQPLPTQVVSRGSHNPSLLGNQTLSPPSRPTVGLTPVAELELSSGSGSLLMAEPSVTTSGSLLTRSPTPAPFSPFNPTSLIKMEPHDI
Procedure, shortened: as §1

ELK4 = target: T3, ELK4 (Homo sapiens, UniProt P28324-2 1-405); conditions: protein: recombinant; tags: N-terminal GST; dsDNA, one strand shown
T3 sequence: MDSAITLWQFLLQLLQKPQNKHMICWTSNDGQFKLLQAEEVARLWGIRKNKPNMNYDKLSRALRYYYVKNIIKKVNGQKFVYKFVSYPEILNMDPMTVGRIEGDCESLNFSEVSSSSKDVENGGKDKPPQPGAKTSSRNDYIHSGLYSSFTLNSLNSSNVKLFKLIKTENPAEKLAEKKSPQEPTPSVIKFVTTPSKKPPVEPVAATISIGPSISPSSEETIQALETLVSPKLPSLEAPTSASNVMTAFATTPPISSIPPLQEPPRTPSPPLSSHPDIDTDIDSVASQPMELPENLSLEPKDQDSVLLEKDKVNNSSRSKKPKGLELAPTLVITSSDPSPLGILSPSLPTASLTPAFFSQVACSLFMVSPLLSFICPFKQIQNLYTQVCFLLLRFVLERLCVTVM
Procedure, shortened: as §1

ETV2 = target: T4, ETV2 (Homo sapiens, UniProt O00321 1-342); conditions: protein: recombinant; tags: N-terminal GST; dsDNA, one strand shown
T4 sequence: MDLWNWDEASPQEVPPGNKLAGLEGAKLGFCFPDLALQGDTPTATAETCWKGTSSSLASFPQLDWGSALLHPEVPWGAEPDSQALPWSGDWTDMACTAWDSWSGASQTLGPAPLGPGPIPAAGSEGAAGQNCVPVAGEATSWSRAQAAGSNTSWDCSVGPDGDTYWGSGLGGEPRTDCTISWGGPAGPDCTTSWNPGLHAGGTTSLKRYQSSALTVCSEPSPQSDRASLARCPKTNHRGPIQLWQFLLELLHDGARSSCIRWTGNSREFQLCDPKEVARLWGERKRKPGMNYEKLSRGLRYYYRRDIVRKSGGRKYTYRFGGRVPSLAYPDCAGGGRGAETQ
Procedure, shortened: as §1

ELF3 = target: T5, ELF3 (Homo sapiens, UniProt P78545 1-371); conditions: protein: recombinant; tags: N-terminal GST; dsDNA, one strand shown
T5 sequence: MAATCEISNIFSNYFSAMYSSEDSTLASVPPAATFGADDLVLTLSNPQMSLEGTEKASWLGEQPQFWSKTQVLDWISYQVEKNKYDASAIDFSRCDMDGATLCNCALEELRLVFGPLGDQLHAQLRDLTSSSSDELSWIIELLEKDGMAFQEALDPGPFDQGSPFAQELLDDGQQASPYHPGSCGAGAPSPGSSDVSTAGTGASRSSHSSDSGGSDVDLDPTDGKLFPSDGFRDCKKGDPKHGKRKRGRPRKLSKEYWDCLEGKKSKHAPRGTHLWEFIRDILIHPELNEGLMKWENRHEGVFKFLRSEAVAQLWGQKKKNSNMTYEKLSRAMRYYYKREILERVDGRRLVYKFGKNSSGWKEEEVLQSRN
Procedure, shortened: as §1

CRX = CRX (Homo sapiens, UniProt O43186 1-299); conditions: protein: recombinant; tags: N-terminal GST; dsDNA, one strand shown
Chain of CRX (O43186 whole entry): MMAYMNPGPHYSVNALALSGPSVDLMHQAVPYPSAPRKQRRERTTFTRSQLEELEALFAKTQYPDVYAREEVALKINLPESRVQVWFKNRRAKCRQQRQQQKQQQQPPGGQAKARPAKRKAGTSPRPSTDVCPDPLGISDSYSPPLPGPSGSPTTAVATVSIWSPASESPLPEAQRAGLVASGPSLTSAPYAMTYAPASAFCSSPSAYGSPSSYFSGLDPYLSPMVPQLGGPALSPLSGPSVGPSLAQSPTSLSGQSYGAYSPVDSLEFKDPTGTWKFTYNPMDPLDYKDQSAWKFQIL
Procedure, shortened: as §1

ETV1 = ETV1 (Homo sapiens, UniProt P50549 1-477); conditions: protein: recombinant; tags: N-terminal GST; dsDNA, one strand shown
Chain of ETV1 (P50549 whole entry): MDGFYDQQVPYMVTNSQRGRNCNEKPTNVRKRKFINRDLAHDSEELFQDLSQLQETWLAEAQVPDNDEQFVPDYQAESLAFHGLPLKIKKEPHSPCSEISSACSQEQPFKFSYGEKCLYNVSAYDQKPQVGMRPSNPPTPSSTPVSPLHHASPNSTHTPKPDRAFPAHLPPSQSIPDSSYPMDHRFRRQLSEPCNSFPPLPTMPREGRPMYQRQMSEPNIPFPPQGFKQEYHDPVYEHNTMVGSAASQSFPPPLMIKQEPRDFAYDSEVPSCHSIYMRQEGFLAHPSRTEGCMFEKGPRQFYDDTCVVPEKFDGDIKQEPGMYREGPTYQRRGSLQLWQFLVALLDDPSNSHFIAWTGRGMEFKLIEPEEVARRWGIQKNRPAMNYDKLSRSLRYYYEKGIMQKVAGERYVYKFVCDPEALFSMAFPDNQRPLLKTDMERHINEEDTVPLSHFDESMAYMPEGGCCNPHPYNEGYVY
Procedure, shortened: as §1

Q: Which binding signal (FEV) does the source give for CCTATC here?
A: 1.16 fold enrichment (6-mer frequency, TF over GST control)

Q: What about the binding signal (ETV5) of the same sequence?
A: 1.14 fold enrichment (6-mer frequency, TF over GST control)

Q: And the binding signal (HSF1)?
A: 1.06 fold enrichment (6-mer frequency, TF over GST control)

Q: What about the binding signal (SPIC) of the same sequence?
A: 1.1 fold enrichment (6-mer frequency, TF over GST control)

Q: And the binding signal (ELF4)?
A: 1.16 fold enrichment (6-mer frequency, TF over GST control)

Q: And the binding signal (ELK4)?
A: 1.14 fold enrichment (6-mer frequency, TF over GST control)

Q: And the binding signal (ETV2)?
A: 1.08 fold enrichment (6-mer frequency, TF over GST control)

Q: What about the binding signal (ELF3) of the same sequence?
A: 1.23 fold enrichment (6-mer frequency, TF over GST control)

Q: What about the binding signal (CRX) of the same sequence?
A: 1.15 fold enrichment (6-mer frequency, TF over GST control)

Q: What about the binding signal (ETV1) of the same sequence?
A: 1.16 fold enrichment (6-mer frequency, TF over GST control)
